Measurements as given in PubChem BioAssay AID1159580 (chemical genetic matrix, 2015).
Several values for one entry are separate records, joined by “and”; a condition that tells them apart may be missing. Identical values can stand only once. About 2,000 (36%) of roughly 5,500 compounds were called active. About 18% were inconclusive and are not listed. Rule as the data show it: active = normalized growth mostly below about 0.91 (no sharp cut-off); inconclusive = no clear call, values can overlap the other calls; inactive = mostly above about 0.92. Some of the results follow.

Assay: chemical genetic growth profiling, strain panel (AID 1159580);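 also: tested at 20 µM; growth read once vehicle control cultures reached saturation at 30 °C; 1 = growth at the plate median or of vehicle wells; lower values mean less growth of the strain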
Settings: S. cerevisiae deletion strains, growth OD

Measured: normalized growth

N=C(N)N
inactive: locus YAL013W, strain DEP1, hits give low values 1.01 | locus YAL021C, strain ccr4, hits give low values 0.995 | locus YAL026C, strain drs2, hits give low values 0.994 | locus YAL030W, strain snc1, hits give low values 0.993 | locus YBL061C, strain skt5, hits give low values 0.992 | locus YBR009C, strain hhf1, hits give low values 1.01 | locus YBR021W, strain FUR4, hits give low values 1.03 | locus YBR023C, strain chs3, hits give low values 1.01 | locus YBR171W, strain sec66, hits give low values 0.977 | locus YBR229C, strain ROT2, hits give low values 0.999 | locus YBR231C, strain swc5, hits give low values 0.98 | locus YBR279W, strain paf1, hits give low values 0.993 | locus YCL011C, strain gbp2, hits give low values 1.01 | locus YCL016C, strain dcc1, hits give low values 1.01 | locus YCL029C, strain bik1, hits give low values 0.963 | locus YCL061C, strain MRC1, hits give low values 0.996 | locus YCL069W, strain vba3, hits give low values 0.998 | locus YCR088W, strain abp1, hits give low values 0.992 | locus YDL005C, strain med2, hits give low values 0.987 | locus YDL035C, strain GPR1, hits give low values 1.03 | locus YDL040C, strain nat1, hits give low values 1 | locus YDL074C, strain BRE1, hits give low values 1.01 | locus YDL101C, strain DUN1, hits give low values 0.991 | locus YDL134C, strain PPH21, hits give low values 1.01 | locus YDL185W, strain tfp1, hits give low values 0.968 | locus YDL192W, strain arf1, hits give low values 0.982 | locus YDR001C, strain nth1, hits give low values 0.994 | locus YDR069C, strain doa4, hits give low values 0.983 | locus YDR101C, strain arx1, hits give low values 0.994 | locus YDR137W, strain rgp1, hits give low values 1 | locus YDR150W, strain NUM1, hits give low values 0.992 | locus YDR159W, strain sac3, hits give low values 0.929 | locus YDR162C, strain NBP2, hits give low values 0.996 | locus YDR195W, strain ref2 0.943 | locus YDR297W, strain sur2, hits give low values 0.993 | locus YDR318W, strain mcm21, hits give low values 0.981 | locus YDR334W, strain swr1, hits give low values 0.992 | locus YDR335W, strain msn5, hits give low values 1.06 | locus YDR388W, hits give low values 0.972 | locus YDR392W, strain spt3, hits give low values 0.875 | locus YDR502C, strain sam2, hits give low values 0.999 | locus YEL003W, strain gim4, hits give low values 0.992 | locus YEL037C, strain rad23, hits give low values 0.998 | locus YEL061C, strain CIN8 (second series), hits give low values 1 | locus YEL061C, strain CIN8, hits give low values 0.996 | locus YER015W, strain faa2, hits give low values 0.999 | locus YER016W, strain bim1, hits give low values 0.997 | locus YER110C, hits give low values 0.976 | locus YER111C, strain swi4, hits give low values 0.998 | locus YER155C, strain BEM2 (second series), hits give low values 0.976 | locus YER155C, strain BEM2, hits give low values 1 | locus YER167W, strain BCK2, hits give low values 1.02 | locus YFR010W, strain ubp6, hits give low values 0.995 | locus YGL078C, strain dbp3, hits give low values 1 | locus YGL086W, strain mad1, hits give low values 1.01 | locus YGL167C, strain pmr1, hits give low values 1 | locus YGL173C, strain kem1, hits give low values 0.987 | locus YGL227W, strain vid30, hits give low values 0.991 | locus YGL240W, strain doc1, hits give low values 0.999 | locus YGL248W, strain PDE1, hits give low values 1 | locus YGL253W, strain hxk2, hits give low values 1 | locus YGR078C, strain PAC10, hits give low values 0.997 | locus YGR135W, strain pre9, hits give low values 1 | locus YGR229C, strain SMI1, hits give low values 1.04 | locus YGR252W, strain gcn5, hits give low values 1.13 | locus YHR013C, strain ard1, hits give low values 1.01 | locus YHR027C, strain rpn1, hits give low values 1.01 | locus YHR030C, strain SLT2, hits give low values 1 and 1.05 | locus YHR079C, strain IRE1 (second series), hits give low values 0.977 | locus YHR079C, strain IRE1, hits give low values 1.03 | locus YHR094C, strain hxt1, hits give low values 0.974 | locus YHR129C, strain ARP1, hits give low values 0.992 | locus YHR142W, strain chs7, hits give low values 1.02 | locus YHR200W, strain rpn10, hits give low values 0.992 | locus YIL066C, strain RNR3, hits give low values 0.994 | locus YIL073C, strain SPO22, hits give low values 0.9 | locus YIL125W, strain kgd1, hits give low values 0.991 | locus YIR030C, strain dcg1, hits give low values 0.99 | locus YJL092W, strain hpr5, hits give low values 0.999 | locus YJL095W, strain BCK1 (second series), hits give low values 0.998 | locus YJL095W, strain BCK1, hits give low values 0.993 and 1.05 | locus YJL115W, strain asf1, hits give low values 0.99 | locus YJL129C, strain trk1, hits give low values 0.985 | locus YJL134W, strain LCB3, hits give low values 0.997 | locus YJL154C, strain vps35, hits give low values 0.994 | locus YJL164C, strain tpk1, hits give low values 1.01 | locus YJL166W, strain qcr8, hits give low values 1.01 | locus YJL168C, strain set2, hits give low values 0.975 | locus YJL187C, strain SWE1 (second series), hits give low values 0.946 | locus YJL187C, strain SWE1, hits give low values 0.993 | locus YJR043C, strain POL32, hits give low values 0.999 | locus YJR066W, strain TOR1, hits give low values 0.957
